# Data: PubChem BioAssay (EPA / NIEHS)
# Records with an inconclusive call do not appear. Calls of active or inactive are those of the source. The calls were made as follows, unless noted: active = hit-call score of the fitted dose curve at least 0.9, where 1 is the maximum; inconclusive = response in the unintended direction; inactive = score below 0.9.
# Tests used:
# [1] = target: X-box-binding protein 1 (Homo sapiens) (UniProt P17861); assay: ATG_Xbp1_CIS: Attagene CIS-FACTORIAL HepG2 Assay for human X-box Binding Protein 1 (XBP1) (AID 2282972; active = hit-call score of the fitted dose curve at least 0.9, where 1 is the maximum; inactive = score below 0.9); settings: HepG2 XBP1 cis-element reporter, Attagene multiplex; actives raise or lower the signal
# Procedure, shortened: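 HepG2 cells transiently transfected with cis-regulated multiple reporter transcription units; endogenous transcription factor activity measured 24 hours after chemical dosing. Reporter mRNA quantified by RT-PCR, 6-FAM primer extension, HpaI digestion and capillary electrophoresis; bidirectional fitting versus DMSO.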
# [2] = ATG_GAL4_TRANS: Attagene TRANS-FACTORIAL HepG2 Assay for GAL4 (Internal Marker) (AID 2282976); settings: HepG2 Attagene TRANS GAL4 internal marker reporter
# Procedure, shortened: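 HepG2 cells transiently transfected with multiplexed GAL4-UAS reporter constructs were dosed for 24 h. Reporter mRNA was measured by RT-PCR, 6-FAM primer extension, HpaI digestion and capillary electrophoresis, and gain of signal was fitted relative to DMSO.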
# [3] = target: Glucocorticoid receptor (Homo sapiens) (UniProt P04150); assay: ATG_GR_TRANS: Attagene TRANS-FACTORIAL HepG2 Assay for human Glucocorticoid Receptor (GR) (AID 2282978); settings: HepG2 Attagene TRANS GR reporter, mRNA transcription;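 also: activators score as hits since higher reporter transcript over DMSO is fitted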
# Procedure, shortened: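 Exogenous NR-GAL4 fusion activity was assessed through induced GAL4-UAS reporter transcripts in transfected human HepG2 cells, quantified after 24 h by RT-PCR and fluorescent capillary electrophoresis with DMSO as baseline.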
# [4] = target: Oxysterols receptor LXR-alpha (Homo sapiens) (UniProt Q13133); assay: ATG_LXRa_TRANS: Attagene TRANS-FACTORIAL HepG2 Assay for human Liver X Receptor alpha (LXRa) (AID 2282980); settings: HepG2 Attagene TRANS reporter, LXRa transactivation
# Procedure, shortened: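 HepG2 cells were transiently transfected with multiplexed reporter units driven by chimeric LXRa–GAL4 fusion proteins, then dosed for 24 h. Reporter mRNA was quantified by RT-PCR, fluorescent labelling and capillary electrophoresis; gain of signal fitted against DMSO baseline.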
# [5] = target: Oxysterols receptor LXR-beta (Homo sapiens) (UniProt P55055); assay: ATG_LXRb_TRANS: Attagene TRANS-FACTORIAL HepG2 Assay for human Liver X Receptor beta (LXRb) (AID 2282981); settings: HepG2 Attagene TRANS GAL4-LXRb reporter, mRNA
# Procedure, shortened: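 Transient transfection HepG2 (multiplexed RTUs, GAL4-UAS); NR-Gal4 chimera; 24 h exposure; RNA → RT-PCR → 6-FAM primer extension → HpaI → CE; increase vs DMSO.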
# [6] = target: Estrogen-related receptor gamma (Homo sapiens) (UniProt P62508); assay: ATG_ERRg_TRANS: Attagene TRANS-FACTORIAL HepG2 Assay for human Estrogen-Related Receptor gamma (ERRg) (AID 2282977); settings: HepG2 Attagene TRANS reporter, ERRg transactivation;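 also: hits increase reporter signal over DMSO so potencies reflect activators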
# Procedure, shortened: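 HepG2 cells transiently transfected with multiplexed GAL4-UAS reporter units driven by chimeric NR-Gal4 proteins; 24 h exposure. Reporter mRNA quantified by RT-PCR, fluorescent labelling, HpaI digestion and capillary electrophoresis; gain of signal vs DMSO.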
# [7] = target: Bile acid receptor (Homo sapiens) (UniProt Q96RI1); assay: ATG_FXR_TRANS: Attagene TRANS-FACTORIAL HepG2 Assay for Farnesoid X Receptor (FXR) (AID 2282979); settings: HepG2 Attagene TRANS FXR-GAL4 reporter transcription;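 also: hits raise reporter mRNA above DMSO so AC50 marks FXR activation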
# Procedure, shortened: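 HepG2 cells transiently transfected with reporter constructs in which a chimeric FXR-GAL4 protein drives a GAL4-UAS reporter; 24 h compound exposure. Reporter mRNA measured by RT-PCR, FAM labelling, HpaI digestion and capillary electrophoresis; gain-of-signal versus DMSO.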
# [8] = ATG_M_19_TRANS: Attagene TRANS-FACTORIAL HepG2 Assay for M19 Transcription Factor (Internal Marker) (AID 2282974); settings: HepG2 Attagene TRANS-FACTORIAL M19 internal marker reporter
# Procedure, shortened: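 Using RT-PCR and capillary electrophoresis, reporter mRNA from transiently transfected human HepG2 cells was quantified following 24 h exposure; activity was fitted in the positive direction against DMSO.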
# [9] = target: Androgen receptor (Homo sapiens) (UniProt P10275); assay: ATG_AR_TRANS: Attagene TRANS-FACTORIAL HepG2 Assay for human Androgen Receptor (AR) (AID 2282973); settings: HepG2 Attagene TRANS-FACTORIAL AR reporter transcription
# Procedure, shortened: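 HepG2 cells transiently transfected with multiplexed GAL4-UAS reporter units and chimeric NR-Gal4 fusion; 24 h compound exposure. Reporter mRNA measured by RT-PCR, 6-FAM labelling, HpaI digestion and capillary electrophoresis; gain-of-signal fitted relative to DMSO baseline.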
# Sequence of Estrogen-related receptor gamma (Homo sapiens) (P62508 whole entry, looked up, the tested form may be a part): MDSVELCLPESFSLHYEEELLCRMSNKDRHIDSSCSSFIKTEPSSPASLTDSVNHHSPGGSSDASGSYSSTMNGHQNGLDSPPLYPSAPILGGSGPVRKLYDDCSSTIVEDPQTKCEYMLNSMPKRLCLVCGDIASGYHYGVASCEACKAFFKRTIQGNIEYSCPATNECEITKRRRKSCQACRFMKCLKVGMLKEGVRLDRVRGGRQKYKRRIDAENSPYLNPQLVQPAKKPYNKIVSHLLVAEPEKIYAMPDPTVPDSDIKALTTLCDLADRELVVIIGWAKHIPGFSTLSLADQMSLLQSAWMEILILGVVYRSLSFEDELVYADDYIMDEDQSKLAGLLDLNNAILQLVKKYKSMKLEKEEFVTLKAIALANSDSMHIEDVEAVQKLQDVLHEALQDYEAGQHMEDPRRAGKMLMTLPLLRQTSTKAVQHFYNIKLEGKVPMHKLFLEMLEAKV
# Sequence of Glucocorticoid receptor (Homo sapiens) (P04150 whole entry, looked up, the tested form may be a part): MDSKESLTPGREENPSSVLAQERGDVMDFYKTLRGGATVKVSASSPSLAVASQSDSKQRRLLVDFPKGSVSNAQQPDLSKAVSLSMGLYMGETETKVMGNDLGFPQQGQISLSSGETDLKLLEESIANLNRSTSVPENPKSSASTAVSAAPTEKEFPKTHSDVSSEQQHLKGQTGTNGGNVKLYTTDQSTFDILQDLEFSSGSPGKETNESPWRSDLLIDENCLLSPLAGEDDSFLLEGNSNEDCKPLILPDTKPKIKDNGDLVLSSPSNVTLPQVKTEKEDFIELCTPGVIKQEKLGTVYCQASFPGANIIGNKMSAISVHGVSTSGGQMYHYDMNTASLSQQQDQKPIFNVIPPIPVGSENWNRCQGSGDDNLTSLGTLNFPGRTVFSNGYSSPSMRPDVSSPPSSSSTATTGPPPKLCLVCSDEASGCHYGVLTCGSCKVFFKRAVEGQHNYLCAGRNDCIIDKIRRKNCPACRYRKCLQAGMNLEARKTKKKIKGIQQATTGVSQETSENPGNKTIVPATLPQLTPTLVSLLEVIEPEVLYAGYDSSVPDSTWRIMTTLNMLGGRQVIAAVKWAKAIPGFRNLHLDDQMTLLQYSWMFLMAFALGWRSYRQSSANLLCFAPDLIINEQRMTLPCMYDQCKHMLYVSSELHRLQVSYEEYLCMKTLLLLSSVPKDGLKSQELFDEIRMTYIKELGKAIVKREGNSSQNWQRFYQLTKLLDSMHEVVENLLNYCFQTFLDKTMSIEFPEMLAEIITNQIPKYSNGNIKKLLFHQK
# Sequence of Oxysterols receptor LXR-beta (Homo sapiens) (P55055 whole entry, looked up, the tested form may be a part): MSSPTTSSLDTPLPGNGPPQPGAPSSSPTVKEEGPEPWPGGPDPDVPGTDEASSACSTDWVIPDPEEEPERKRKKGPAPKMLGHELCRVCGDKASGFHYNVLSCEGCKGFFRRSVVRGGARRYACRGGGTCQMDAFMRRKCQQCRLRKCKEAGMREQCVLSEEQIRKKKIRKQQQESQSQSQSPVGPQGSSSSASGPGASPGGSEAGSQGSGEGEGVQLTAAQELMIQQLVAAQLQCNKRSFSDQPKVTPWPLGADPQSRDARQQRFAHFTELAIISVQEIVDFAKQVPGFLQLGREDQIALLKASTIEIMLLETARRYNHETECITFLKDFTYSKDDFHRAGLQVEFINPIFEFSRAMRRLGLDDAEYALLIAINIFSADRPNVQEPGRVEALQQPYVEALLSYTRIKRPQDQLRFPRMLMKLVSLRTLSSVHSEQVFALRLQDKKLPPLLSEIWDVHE
# Sequence of Oxysterols receptor LXR-alpha (Homo sapiens) (Q13133 whole entry, looked up, the tested form may be a part): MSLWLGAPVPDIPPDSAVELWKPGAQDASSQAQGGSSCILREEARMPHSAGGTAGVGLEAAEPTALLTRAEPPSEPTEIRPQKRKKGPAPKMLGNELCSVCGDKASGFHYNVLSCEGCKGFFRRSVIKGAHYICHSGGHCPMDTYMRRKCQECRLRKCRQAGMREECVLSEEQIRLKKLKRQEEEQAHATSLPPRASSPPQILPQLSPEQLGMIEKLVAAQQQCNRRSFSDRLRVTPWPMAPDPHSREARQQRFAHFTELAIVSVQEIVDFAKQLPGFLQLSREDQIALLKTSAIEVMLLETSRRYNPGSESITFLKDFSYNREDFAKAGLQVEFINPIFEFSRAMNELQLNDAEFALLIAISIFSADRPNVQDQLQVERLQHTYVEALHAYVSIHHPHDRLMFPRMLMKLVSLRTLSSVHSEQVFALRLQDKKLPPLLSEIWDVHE
# Sequence of X-box-binding protein 1 (Homo sapiens) (P17861 whole entry, looked up): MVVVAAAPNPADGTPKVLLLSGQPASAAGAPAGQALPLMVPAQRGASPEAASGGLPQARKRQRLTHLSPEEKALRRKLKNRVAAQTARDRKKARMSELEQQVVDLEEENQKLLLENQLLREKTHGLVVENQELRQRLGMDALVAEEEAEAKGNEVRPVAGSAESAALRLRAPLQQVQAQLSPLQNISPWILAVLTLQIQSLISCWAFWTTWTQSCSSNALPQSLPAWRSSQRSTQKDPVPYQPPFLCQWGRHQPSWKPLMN
# Sequence of Bile acid receptor (Homo sapiens) (Q96RI1 whole entry, looked up, the tested form may be a part): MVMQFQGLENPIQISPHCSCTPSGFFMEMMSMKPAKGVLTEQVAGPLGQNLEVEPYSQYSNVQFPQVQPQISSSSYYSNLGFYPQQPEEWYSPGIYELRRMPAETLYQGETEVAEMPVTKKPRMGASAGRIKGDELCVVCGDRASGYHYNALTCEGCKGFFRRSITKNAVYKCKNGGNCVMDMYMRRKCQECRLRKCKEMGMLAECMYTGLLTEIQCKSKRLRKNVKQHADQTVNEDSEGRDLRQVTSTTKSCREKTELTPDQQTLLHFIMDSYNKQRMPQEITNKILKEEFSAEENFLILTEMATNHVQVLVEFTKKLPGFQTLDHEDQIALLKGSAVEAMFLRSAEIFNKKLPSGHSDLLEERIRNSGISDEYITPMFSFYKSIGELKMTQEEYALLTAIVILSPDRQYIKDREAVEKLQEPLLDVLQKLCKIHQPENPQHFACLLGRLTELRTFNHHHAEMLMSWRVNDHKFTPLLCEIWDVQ
# Sequence of Androgen receptor (Homo sapiens) (P10275 whole entry, looked up, the tested form may be a part): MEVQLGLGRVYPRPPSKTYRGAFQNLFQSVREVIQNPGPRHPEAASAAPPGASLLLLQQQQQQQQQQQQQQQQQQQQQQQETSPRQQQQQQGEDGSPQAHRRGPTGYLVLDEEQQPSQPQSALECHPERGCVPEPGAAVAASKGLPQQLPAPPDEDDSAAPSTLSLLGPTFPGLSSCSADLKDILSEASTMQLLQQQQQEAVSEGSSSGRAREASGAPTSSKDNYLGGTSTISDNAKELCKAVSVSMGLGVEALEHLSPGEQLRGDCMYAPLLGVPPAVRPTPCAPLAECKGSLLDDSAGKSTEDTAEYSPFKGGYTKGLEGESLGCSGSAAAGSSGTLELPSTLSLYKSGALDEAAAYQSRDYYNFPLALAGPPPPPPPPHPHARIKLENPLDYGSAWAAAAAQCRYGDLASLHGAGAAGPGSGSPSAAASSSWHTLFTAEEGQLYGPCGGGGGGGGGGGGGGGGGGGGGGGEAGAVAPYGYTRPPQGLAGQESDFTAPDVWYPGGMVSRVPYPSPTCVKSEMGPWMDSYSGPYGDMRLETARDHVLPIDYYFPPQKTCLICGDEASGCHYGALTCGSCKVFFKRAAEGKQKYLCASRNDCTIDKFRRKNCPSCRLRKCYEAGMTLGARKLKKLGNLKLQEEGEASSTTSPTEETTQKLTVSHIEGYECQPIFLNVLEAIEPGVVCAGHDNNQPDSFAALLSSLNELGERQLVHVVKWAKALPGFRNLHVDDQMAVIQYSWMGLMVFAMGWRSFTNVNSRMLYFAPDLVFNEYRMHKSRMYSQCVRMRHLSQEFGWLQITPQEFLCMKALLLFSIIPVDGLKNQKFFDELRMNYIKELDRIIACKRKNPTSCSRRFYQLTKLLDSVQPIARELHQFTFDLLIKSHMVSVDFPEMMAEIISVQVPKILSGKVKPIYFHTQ
smiles,measurement,setting,value
CCOc1cc(C=O)ccc1O,outcome,[1],inactive
same,outcome,[2],inactive
same,outcome,[3],inactive
same,outcome,[4],inactive
same,outcome,[5],inactive
CCNc1nc(NCC)nc(SC)n1,outcome,[1],inactive
same,outcome,[3],inactive
Cc1c([N+](=O)[O-])c(C)c([N+](=O)[O-])c(C(C)(C)C)c1[N+](=O)[O-],AC50,[1],100 µM (active)
same,outcome,[6],inactive
BrCc1ccc(Br)cc1,outcome,[1],inactive
same,outcome,[2],inactive
same,outcome,[7],inactive
COC(=O)Nc1cccc(OC(=O)Nc2cccc(C)c2)c1,outcome,[1],inactive
same,outcome,[6],inactive
same,outcome,[7],inactive
same,outcome,[4],inactive
C[C@H]1C(=O)O[C@@H]2CCN3CC=C(COC(=O)[C@](C)(O)[C@]1(C)O)[C@H]23,outcome,[1],inactive
same,outcome,[2],inactive
same,outcome,[7],inactive
ClCCN1CCOCC1,outcome,[1],inactive
same,outcome,[4],inactive
O=C/C(Cl)=C(/Cl)C(=O)O,outcome,[1],inactive
same,outcome,[6],inactive
same,outcome,[7],inactive
same,outcome,[4],inactive
same,outcome,[5],inactive
CC(C)(c1ccc(O)c(-c2ccccc2)c1)c1ccc(O)c(-c2ccccc2)c1,AC50,[1],4.92 µM (active)
same,outcome,[3],inactive
same,outcome,[7],inactive
C=CC(=O)NC(C)(C)CC(C)=O,outcome,[1],inactive
same,outcome,[2],inactive
same,outcome,[4],inactive
same,outcome,[5],inactive
O=NN1CCCCCCC1,outcome,[1],inactive
same,outcome,[2],inactive
same,outcome,[3],inactive
same,outcome,[5],inactive
CC(C)CC(C)(c1ccc(O)cc1)c1ccc(O)cc1,AC50,[1],8.52 µM (active)
same,outcome,[3],inactive
same,AC50,[7],7.12 µM (active)
same,outcome,[5],inactive
CN(N=O)c1ccc([N+](=O)[O-])cc1,outcome,[1],inactive
same,outcome,[7],inactive
BrCCCCBr,outcome,[1],inactive
same,outcome,[2],inactive
same,outcome,[3],inactive
same,outcome,[4],inactive
same,outcome,[5],inactive
CCOC(=O)OC1=C(c2cc(C)ccc2C)C(=O)NC12CCC(OC)CC2 (stereo not drawn),outcome,[1],inactive
same,outcome,[3],inactive
same,outcome,[7],inactive
same,outcome,[4],inactive
same,outcome,[5],inactive
Cc1cccc(C)c1NC(=O)CN1CCCC1=O,outcome,[1],inactive
same,outcome,[4],inactive
OCCN(CCO)CCO,outcome,[1],inactive
same,outcome,[2],inactive
same,outcome,[4],inactive
same,outcome,[5],inactive
CCC[CH2][Sn]([CH2]CCC)([CH2]CCC)[CH2]CCC,outcome,[1],inactive
same,outcome,[3],inactive
same,outcome,[4],inactive
same,outcome,[5],inactive
O=C(Cc1ccccc1)OCCc1ccccc1,outcome,[1],inactive
same,outcome,[2],inactive
same,outcome,[3],inactive
same,outcome,[5],inactive
N#CS,outcome,[1],inactive
same,outcome,[2],inactive
same,outcome,[3],inactive
same,outcome,[4],inactive
same,outcome,[5],inactive
Nc1ccc(N)cc1,outcome,[1],inactive
same,outcome,[2],inactive
same,outcome,[7],inactive
same,outcome,[4],inactive
same,outcome,[5],inactive
Oc1c(Br)cc(Br)cc1Br,AC50,[1],42 µM (active)
same,outcome,[4],inactive
Cc1cccc(N=Nc2ccc(N(C)C)cc2)c1,outcome,[1],inactive
same,outcome,[6],inactive
CCCCCCCCCCCCN(C)C,AC50,[1],53.9 µM (active)
same,outcome,[3],inactive
same,outcome,[7],inactive
same,outcome,[4],inactive
same,outcome,[5],inactive
O=S(=O)(Oc1ccc(Cl)cc1)c1ccc(Cl)cc1,outcome,[1],inactive
same,outcome,[6],inactive
same,outcome,[3],inactive
CCOCn1c(-c2ccc(Cl)cc2)c(C#N)c(Br)c1C(F)(F)F,AC50,[1],2.71 µM (active)
same,outcome,[3],inactive
same,outcome,[4],inactive
same,outcome,[5],inactive
CCN(CCO)CCO,outcome,[1],inactive
same,outcome,[2],inactive
same,outcome,[3],inactive
same,outcome,[5],inactive
CC1(C)[C@H](/C=C2\CCSC2=O)[C@@H]1C(=O)OCc1coc(Cc2ccccc2)c1,outcome,[1],inactive
same,outcome,[4],inactive
CCN(CC)C(=O)C(Cl)=C(C)OP(=O)(OC)OC,outcome,[1],inactive
same,outcome,[3],inactive
same,outcome,[5],inactive
Cc1ccc2nc3sc(=O)sc3nc2c1,AC50,[1],6.96 µM (active)
same,outcome,[3],inactive
same,outcome,[4],inactive
same,outcome,[5],inactive
Nc1nc(N)nc(Cl)n1,outcome,[1],inactive
same,outcome,[2],inactive
same,outcome,[5],inactive
CCCCN(CCCC)C(=S)S,AC50,[1],70.5 µM (active)
same,outcome,[6],inactive
same,outcome,[5],inactive
Oc1ccc(Cc2ccc(O)cc2)cc1,outcome,[1],inactive
same,outcome,[3],inactive
same,outcome,[4],inactive
same,outcome,[5],inactive
Clc1ccc(C(Cl)(Cl)Cl)cn1,outcome,[1],inactive
same,outcome,[3],inactive
C#CCO,outcome,[2],inactive
same,outcome,[5],inactive
O=C(NC(=O)c1c(F)cccc1F)Nc1ccc(Cl)cc1,outcome,[4],inactive
CCCCCCCCCCCCOS(=O)(=O)O,outcome,[8],inactive
same,outcome,[2],inactive
same,outcome,[3],inactive
O=NN1CCCCCC1,outcome,[9],inactive
same,outcome,[2],inactive
same,outcome,[3],inactive
same,outcome,[5],inactive
C=C(C)C(=O)OCC(CC)CCCC (stereo not drawn),outcome,[2],inactive
same,outcome,[6],inactive
O=C(NC(=O)c1c(F)cccc1F)Nc1cc(Cl)c(OC(F)(F)C(F)C(F)(F)F)cc1Cl (stereo not drawn),outcome,[1],inactive
same,outcome,[4],inactive
same,AC50,[5],49.9 µM (active)
O=CCCl,AC50,[1],24.7 µM (active)
same,outcome,[4],inactive
same,outcome,[5],inactive
N#CCC#N,outcome,[3],inactive
same,outcome,[5],inactive
CC1CC(=O)O1 (stereo not drawn),outcome,[1],inactive
same,outcome,[5],inactive
O=[N+]([O-])c1ccc(Nc2ccccc2)cc1,outcome,[6],inactive
same,outcome,[3],inactive
same,outcome,[5],inactive
CC(C)(C#N)N=NC(C)(C)C#N,outcome,[8],inactive
same,outcome,[3],inactive
same,outcome,[4],inactive
same,outcome,[5],inactive
C1CCC(C2CCCCC2)CC1,outcome,[1],inactive
same,outcome,[4],inactive
same,outcome,[5],inactive
COC(=O)c1cc(Oc2ccc(Cl)cc2Cl)ccc1[N+](=O)[O-],outcome,[1],inactive
same,outcome,[4],inactive
same,outcome,[5],inactive
